PubChem BioAssay (NCI)
The panel holds about 83,000 compounds, 20% with a hit somewhere; the sample as a whole holds those more often.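 Assay: single dose, 48 h. Readout: percent growth (0 = no net growth; negative = cell death). Active: <10.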 Values without a mark were called inactive. Calls of active or inactive are those of the source.

Legend:
Assay in all cases: NCI-60 one-dose screen, 48 h (100 = growth as untreated, 0 = no growth, -100 = all killed)
HCT-15 colon = details: 10 µM unless noted
HT29 colon = details: 10 µM unless noted
SNB-75 CNS = details: 10 µM unless noted
SNB-19 CNS = details: 10 µM unless noted
U251 CNS = details: 10 µM unless noted
PC-3 prostate = details: 10 µM unless noted
SK-MEL-5 melanoma = details: 10 µM unless noted
UACC-62 melanoma = details: 10 µM unless noted
LOX IMVI melanoma = details: 10 µM unless noted
SK-MEL-28 melanoma = details: 10 µM unless noted
SK-MEL-2 melanoma = details: 10 µM unless noted
EKVX NSCLC = details: 10 µM unless noted
SN12C renal = details: 10 µM unless noted
UO-31 renal = details: 10 µM unless noted
TK-10 renal = details: 10 µM unless noted
ACHN renal = details: 10 µM unless noted
CAKI-1 renal = details: 10 µM unless noted
HL-60(TB) leukemia = details: 10 µM unless noted
CCRF-CEM leukemia = details: 10 µM unless noted
A498 renal = details: 10 µM

| Structure (SMILES) | growth (HCT-15 colon) | growth (HT29 colon) | growth (SNB-75 CNS) | growth (SNB-19 CNS) | growth (U251 CNS) | growth (PC-3 prostate) | growth (SK-MEL-5 melanoma) | growth (UACC-62 melanoma) | growth (LOX IMVI melanoma) | growth (SK-MEL-28 melanoma) | growth (SK-MEL-2 melanoma) | growth (EKVX NSCLC) | growth (SN12C renal) [%] | growth (UO-31 renal) | growth (TK-10 renal) | growth (ACHN renal) | growth (CAKI-1 renal) [%] | growth (HL-60(TB) leukemia) | growth (CCRF-CEM leukemia) | growth (A498 renal) |
| --- | --- | --- | --- | --- | --- | --- | --- | --- | --- | --- | --- | --- | --- | --- | --- | --- | --- | --- | --- | --- |
| COc1ccc(O)c(CNC(=O)CN2CCCC2=O)c1 | 103% | 104% | 81.3% | 103% | 103% | 92.1% | 107% | 96.6% | 99.4% | 99.4% | 103% | 100% | 97.6 | 98.7% | 105% | 99.7% | 97.4 | 142% | 26.4% | – |
| COc1ccc([As]=[As]c2ccc(OC)c(NCS(=O)(=O)O)c2)cc1NCS(=O)(=O)O (stereo not drawn) | -72.2% (active) | 39.8% | 36.9% | 0.15% (active) | -43% (active) | 32.5% | 1.61% (active) | 17% | 5.45% (active) | 0.0807% (active) | 23.9% | 0.829% (active) | 12.4 | 25.7% | -16.2% (active) | 46.6% | – | -7.43% (active) | -13.9% (active) | 20.9% |
| Nc1nc([Se])c2ncn(C3OC(CO)C(O)C3O)c2n1 (stereo not drawn) | 85.6% | 55.2% | 96.7% | 98% | 94.6% | 93.4% | 92.2% | 68.5% | 10.1% | 98.9% | 104% | 62.9% | 94.7 | 84.9% | 59.6% | 84.3% | – | 41.7% | 16.3% | 95.3% |
| Cn1cc(C=O)c2nccnc21 | 114% | 93% | 78.5% | 110% | 97.1% | 107% | 104% | 102% | 94.5% | 94% | 123% | 96.9% | 104 | 106% | 94.8% | 109% | 91.4 | 107% | 102% | – |
| COC(=O)CCc1c[nH]c2ccc(N(CCCl)CCCl)cc12 | 64.9% | 59.3% | 49% | 54% | 40.1% | 65.3% | 52% | 49.3% | 29.7% | 91.1% | 121% | 96.6% | 36.6 | 19.5% | 90% | 12.6% | – | 17.5% | – | 84.3% |
| CCCCN1CCCC[C@@H]1C(=O)N[C@H](C(=O)N(C)[C@H](CCc1nc(C(=O)N[C@@H](Cc2ccccc2)C[C@H](C)C(=O)OC)cs1)C(C)C)[C@@H](C)CC | 41.4% | 35.2% | 70.3% | 62.5% | 58.3% | 40.8% | 34.8% | 47% | 78.2% | 81.1% | 24.8% | 61.2% | 77.6 | 48% | 69.2% | 52.2% | – | 27.5% | 61.6% | 32.9% |
| O=P(N1CC1)(N1CC1)N1CCc2ccccc21 | 115% | 104% | 91.1% | 102% | 95.5% | 88.6% | 109% | 92.8% | 93.3% | 115% | 121% | 119% | 92.4 | 92.2% | 110% | 108% | – | – | 104% | 106% |
| COc1cc([C@@H]2c3cc4c(cc3[C@H](OC(C)=O)[C@H]3COC(=O)[C@H]23)OCO4)cc(OC)c1OC | 9.64% (active) | 5.66% (active) | 41.4% | 39.4% | 18.9% | 30.2% | -17.6% (active) | 43.2% | 18.7% | 64.3% | 33.2% | 38.3% | 31.9 | 43.7% | 65.9% | 28.7% | – | -24.8% (active) | 14.4% | -7.56% (active) |
| O=[N+]([O-])CC(O)C(Cl)(Cl)Cl (stereo not drawn) | 102% | 111% | 81.1% | 106% | 99.1% | 94.9% | 107% | 107% | 99.8% | 102% | 150% | 101% | 106 | 80.2% | 110% | 96.5% | – | 83.7% | -21.1% (active) | 87.3% |
| COC(=O)[C@@H](C)C[C@H](Cc1ccccc1)NC(=O)c1cccc([C@@H](C[C@H](C(C)C)N(C)C(=O)[C@@H](NC(=O)[C@H]2CCCCN2C)C(C)C)OC(C)=O)n1 | 10.6% | 6.05% (active) | 26.5% | 18.5% | 14.6% | 28.7% | -50.6% (active) | 29.1% | 13.6% | 67.2% | 26.4% | 34.3% | 17.1 | 41.8% | 58.7% | 30.4% | – | -28.6% (active) | 7.41% (active) | -0.869% (active) |
| CC(=O)OC[C@]1(C)C=C2C(=O)[C@](C)(O)C3(CC3)C(C)=C2[C@H]1OC(=O)N(C)CCN(C)C(=O)OC(C)(C)C | 3.65% (active) | 0.176% (active) | -15.1% (active) | 8.79% (active) | 4.09% (active) | -21.4% (active) | -74.4% (active) | -52% (active) | -6.97% (active) | -4.04% (active) | -74.3% (active) | -7.18% (active) | 14.2 | -48.5% (active) | -8.19% (active) | -8.88% (active) | – | -37% (active) | 19.9% | -10.8% (active) |
| CC1=C(CCCOC(=O)CN)C2=C(C)C3(CC3)[C@@](C)(O)C(=O)C2=C1 | 77.6% | 69.9% | 97% | 91.2% | 82.3% | 69.4% | 92.2% | 90.8% | 88.6% | 115% | 102% | 95.8% | 81.3 | 73.3% | 102% | 97.4% | – | 75.2% | 81.1% | 94.7% |
| CC[C@H](C)[C@H](NC(=O)[C@H]1CCCCN1C)C(=O)N(C)[C@H](CC(=O)c1nc(C(=O)N[C@@H](Cc2ccccc2)C[C@H](C)C(=O)O)cs1)C(C)C | 99.2% | 78% | 49.3% | 55.5% | 45.9% | 78.3% | 56.1% | 32.2% | 47.2% | 81.3% | 37.8% | 91.5% | 83.8 | 88.6% | 97.2% | 109% | – | -7.69% (active) | 21.2% | 73.4% |
| COC(=O)[C@@H](C)C[C@H](Cc1ccccc1)NC(=O)c1nc([C@@H](C[C@H](C(C)C)N(C)C(=O)[C@@H](NC(=O)[C@H]2CCCCN2C)C(C)C)OC(C)=O)sc1C | 12.9% | 4.71% (active) | 12.7% | 24.3% | 14.6% | 28.9% | -39.2% (active) | 30.2% | 12.4% | 66.1% | 26.5% | 33.9% | 18.3 | 44.5% | 31.1% | 24.5% | – | -43.5% (active) | 7.82% (active) | -19.3% (active) |
| CC(=O)O[C@H](C[C@H](C(C)C)N(C)C(=O)[C@@H](NC(=O)[C@H]1CCCCN1C)C(C)(C)C)c1nc(C(=O)N[C@@H](Cc2ccccc2)C[C@H](C)C(=O)O)cs1 | 5.59% (active) | 1.32% (active) | 17% | 23.4% | 11.1% | 25.1% | -50.6% (active) | 26.2% | 14.3% | 52.6% | 21.8% | 39.7% | 17.9 | 43% | 52.6% | 29% | – | -26% (active) | 1.05% (active) | -6.47% (active) |
